Reference: PubChem BioAssay AID624156 (Broad Institute, 2012)
Among all 46,000 compounds or so, about 900 (2%) were called active. Roughly 1% stayed inconclusive and do not appear here. Only a selection was taken, and actives are over-represented in it overall. Unmarked numbers belong to inactive results. Rule as the data show it: active = ROS induction above about 79% (passing the limit was not always enough); inconclusive = no clear call, values can overlap the other calls.

Test: ROS inducers in U2OS cancer cells, primary screen, cell-based, H2DCF-DA fluorescence (AID 624156);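 also: 0% = DMSO vehicle median and 100% = reference compound median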
Conditions: at 10 µM, active compounds read high
Compound `COCCOC(=O)N1C(=O)[C@@]2(c3cc(C#CCNC(N)=O)ccc31)[C@H](C(=O)N1CCN(c3ncccn3)CC1)[C@H]1C(=O)O[C@H](c3ccccc3)[C@H](c3ccccc3)N1[C@@H]2c1ccccc1OCCO` has an ROS induction (% of piperlongumine) of 19.5%.
Compound `C[C@@H]1CN([C@@H](C)CO)C(=O)Cc2cc(NC(=O)Cn3cnnn3)ccc2O[C@@H]1CN(C)S(=O)(=O)c1cn(C)cn1` has an ROS induction (% of piperlongumine) of 4.76%.
`Cn1c(COc2ccc(C(C)(C)c3ccccc3)cc2)n[nH]c1=S` showed an ROS induction (% of piperlongumine) of -8.56%.
In the case of `CNC(=O)CN1C(=O)c2ccccc2S1(=O)=O`, the ROS induction (% of piperlongumine) is reported as 3.08%.
For `COC(=O)c1sccc1NC(=O)Cc1noc2ccc(C)cc12`, the ROS induction (% of piperlongumine) was -3.41%.
With `c1ccc(Nc2ncnc3sc(-c4ccccc4)cc23)cc1` the ROS induction (% of piperlongumine) was 130% (active).
`N#CCC(=O)N(Cc1ccccc1)C(=O)Nc1cccc(F)c1` gave an ROS induction (% of piperlongumine) of -15.5%.
Work on `COc1ccc(CCNC(=O)c2cc3ccccc3c(=O)o2)cc1OC` yielded an ROS induction (% of piperlongumine) of 19.8%.
Compound `CCOC(=O)c1c(C)nn(-c2ncccc2NC(=O)CCC(=O)O)c1C` has an ROS induction (% of piperlongumine) of -11.2%.
With `CC[N+]1=C(C)C(C)(C)c2cc(-c3ccccc3)ccc21` the ROS induction (% of piperlongumine) was 52.6%.
With `Cc1cc(Nc2ccc(Cl)cc2)c2ccccc2n1` the ROS induction (% of piperlongumine) was 6.49%.
In the case of `CC1C=CCC2C(=O)N(c3cccc(Cl)c3)C(=O)C12` (stereo unspecified), the ROS induction (% of piperlongumine) is reported as -5.69%.
`COc1ccc(CN(C)C[C@H]2Oc3ccc(NC(=O)Cc4ccccc4)cc3CC(=O)N([C@@H](C)CO)C[C@@H]2C)cc1` showed an ROS induction (% of piperlongumine) of 65.1%.
`COc1ccc(NS(=O)(=O)c2ccc(OCC(F)(F)F)c(C#N)c2OCC(F)(F)F)cc1` gave an ROS induction (% of piperlongumine) of -8.52%.
With `O=C(c1cc([N+](=O)[O-])ccc1NCc1cccnc1)N1CCOCC1` the ROS induction (% of piperlongumine) was 1.17%.
In the case of `CCc1cccc(NS(=O)(=O)c2cc(Br)cc3c2N(C(=O)C2CC2)CC3)c1`, the ROS induction (% of piperlongumine) is reported as 31.7%.
For `C[C@@H]1CN([C@H](C)CO)C(=O)c2cccc(NS(=O)(=O)c3ccc(Cl)cc3)c2O[C@@H]1CN(C)Cc1ccc(Oc2ccccc2)cc1`, the ROS induction (% of piperlongumine) was 16.8%.
For `CC(C)CC(C(=O)O)N1C(=O)c2ccccc2C1=O` (stereo unspecified), the ROS induction (% of piperlongumine) was -9.51%.
For `NC(=O)N1CCc2ccccc21`, the ROS induction (% of piperlongumine) was 6.65%.
In the case of `O=C(N1CCCCC1)[C@@]1(CCS(=O)(=O)c2ccccc2)N=C(c2ccc(OCCCO)cc2)O[C@H]1c1ccccc1`, the ROS induction (% of piperlongumine) is reported as 97.7% (active).
Work on `COC(=O)C1=C(N)Oc2cc(C)oc(=O)c2C1c1cccnc1` (stereo unspecified) yielded an ROS induction (% of piperlongumine) of 69.7%.
Work on `CCc1ccc(OCC(N)=O)cc1` yielded an ROS induction (% of piperlongumine) of 18.8%.
`COc1ccc(C2C(C(=O)N(C)c3ccc(C(C)C)cc3)CC(=O)N2c2ccc(OC)cc2)cc1` (stereo unspecified) showed an ROS induction (% of piperlongumine) of 16.7%.
Work on `C[C@@H]1CN([C@H](C)CO)C(=O)Cc2cc(NC(=O)Nc3ccccc3)ccc2O[C@@H]1CN(C)Cc1ccc(C(F)(F)F)cc1` yielded an ROS induction (% of piperlongumine) of 23.2%.
With `COC(=O)c1c(C)n(CCNc2ccc([N+](=O)[O-])cc2)c2ccc(O)cc12` the ROS induction (% of piperlongumine) was 98.5% (active).
Compound `C[C@@H]1CN([C@H](C)CO)C(=O)Cc2cc(NC(=O)Nc3ccccc3)ccc2O[C@H]1CN(C)Cc1ccc(Cl)c(Cl)c1` has an ROS induction (% of piperlongumine) of 13.3%.
Compound `Cc1cccc(NC(=S)N2CCn3cccc3C2c2cccs2)c1` (stereo unspecified) has an ROS induction (% of piperlongumine) of -3.68%.
With `CCCC(O)C#Cc1cnc2c(c1)C(=O)N([C@H](C)CO)C[C@H](C)[C@H](CN(C)Cc1ccc(F)cc1)O2` (stereo partly specified) the ROS induction (% of piperlongumine) was 94.3% (active).
`Cc1nnc(SCc2cc(=O)[nH]c(N3CCN(Cc4ccccc4)CC3)n2)s1` showed an ROS induction (% of piperlongumine) of -2.67%.
For `COC(=O)C(CC#Cc1ccc2c(c1)[C@]1(C(=O)N2)[C@H](c2ccccc2OCCO)N2[C@H](c3ccccc3)[C@H](c3ccccc3)OC(=O)[C@H]2[C@@H]1C(N)=O)C(=O)OC`, the ROS induction (% of piperlongumine) was 447% (active).
In the case of `C[C@H](CO)N1C[C@H](C)[C@H](CN(C)C(=O)Nc2ccc(C(F)(F)F)cc2)Oc2ccc(NC(=O)Nc3ccccc3)cc2C1=O`, the ROS induction (% of piperlongumine) is reported as 84% (active).
